Assay results from the supplement of paper PMC8728848.
The full list was thinned out, with the strongest signals kept by preference.

Columns and labels:
Assay in all cases: glycan array binding signal (z-score within array); higher = stronger binding
Conditions in all cases: glycan notation: IUPAC condensed, linker removed
[1] = molecular target: Fuc(a1-2)Gal(b1-4)Fuc(a1-3)]GlcNAc(b1-2)Man(a1-3)[Fuc(a1-2)Gal(b1-4)[Fuc(a1-3)]GlcNAc(b1-2)Man(a1-6)]Man(b1-4)GlcNAc(b1-4)GlcNAc
Method in brief: (§1)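 The binding signal is a Z-score computed within each array and averaged over linkers. Arrays of the same protein sequence at different concentrations or buffers were also averaged together. Data originate from 3228 arrays in the Consortium for Functional Glycomics database, kept only where the protein sequence was available.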

[2] = molecular target: Fuc(a1-2)[Gal(a1-4)]Gal(b1-4)GlcNAc
Method in brief: as §1

[3] = molecular target: Fuc(a1-2)[GalNAc(a1-3)]Gal(b1-3)GlcNAc(b1-3)GalNAc
Method in brief: as §1

Fuc(a1-4)GlcNAc = molecular target: Fuc(a1-4)GlcNAc
Method in brief: as §1

Gal(a1-3)Gal(b1-3)GlcNAc = molecular target: Gal(a1-3)Gal(b1-3)GlcNAc
Method in brief: as §1

[4] = molecular target: Gal(a1-3)Gal(b1-3)GlcNAc(b1-2)Man
Method in brief: as §1

[5] = molecular target: Gal(a1-3)Gal(b1-3)GlcNAc(b1-6)GalNAc
Method in brief: as §1

[6] = molecular target: Gal(a1-3)Gal(b1-4)GlcNAc(b1-2)Man(a1-3)[Gal(a1-3)Gal(b1-4)GlcNAc(b1-2)Man(a1-6)]Man(b1-4)GlcNAc(b1-4)GlcNAc
Method in brief: as §1

[7] = molecular target: Gal(a1-3)Gal(b1-4)[Fuc(a1-3)]GlcNAc(b1-2)Man(a1-3)[Gal(a1-3)Gal(b1-4)[Fuc(a1-3)]GlcNAc(b1-2)Man(a1-6)]Man(b1-4)GlcNAc(b1-4)GlcNAc
Method in brief: as §1

[8] = molecular target: Gal(a1-3)[Gal(a1-4)]Gal(b1-4)GlcNAc
Method in brief: as §1

Gal(a1-4)Gal(b1-4)Gal = molecular target: Gal(a1-4)Gal(b1-4)Gal
Method in brief: as §1

Gal(a1-4)Gal(b1-4)GlcNAc = molecular target: Gal(a1-4)Gal(b1-4)GlcNAc
Method in brief: as §1

[9] = molecular target: Gal(a1-4)Gal(b1-4)GlcNAc(b1-2)Man(a1-3)[Gal(a1-4)Gal(b1-4)GlcNAc(b1-2)Man(a1-6)]Man(b1-4)GlcNAc(b1-4)GlcNAc
Method in brief: as §1

[10] = molecular target: Gal(a1-4)Gal(b1-4)GlcNAc(b1-3)Gal(b1-4)Glc
Method in brief: as §1

Gal(a1-4)GlcNAc = molecular target: Gal(a1-4)GlcNAc
Method in brief: as §1

Gal(b1-2)Gal = molecular target: Gal(b1-2)Gal
Method in brief: as §1

Gal(b1-3)Gal(b1-4)GlcNAc = molecular target: Gal(b1-3)Gal(b1-4)GlcNAc
Method in brief: as §1

Gal(b1-3)GalNAc = molecular target: Gal(b1-3)GalNAc
Method in brief: as §1

[11] = molecular target: Gal(b1-3)GalNAc(a1-3)[Fuc(a1-2)]Gal(b1-4)GlcNAc
Method in brief: as §1

[12] = molecular target: Gal(b1-3)GlcNAc(a1-3)Gal(b1-4)GlcNAc
Method in brief: as §1

[13] = molecular target: Gal(b1-3)GlcNAc(b1-3)Gal(b1-4)GlcNAc(b1-2)Man(a1-3)[Gal(b1-3)GlcNAc(b1-3)Gal(b1-4)GlcNAc(b1-2)Man(a1-6)]Man(b1-4)GlcNAc(b1-4)GlcNAc
Method in brief: as §1

[14] = molecular target: Gal(b1-3)GlcNAc(b1-6)GalNAc
Method in brief: as §1

[15] = molecular target: Gal(b1-3)[Fuc(a1-4)]GlcNAc(b1-3)Gal(b1-4)[Fuc(a1-3)]GlcNAc
Method in brief: as §1

Gal(b1-4)Glc6S = molecular target: Gal(b1-4)Glc6S
Method in brief: as §1

[16] = molecular target: Gal(b1-4)GlcNAc(a1-6)Gal(b1-4)GlcNAc
Method in brief: as §1

[17] = molecular target: Gal(b1-4)GlcNAc(b1-2)Man(a1-3)Man(b1-4)GlcNAc(b1-4)GlcNAc
Method in brief: as §1

[18] = molecular target: Gal(b1-4)GlcNAc(b1-2)Man(a1-3)[Gal(b1-4)GlcNAc(b1-2)Man(a1-6)]Man(b1-4)GlcNAc(b1-4)GlcNAc
Method in brief: as §1

[19] = molecular target: Gal(b1-4)GlcNAc(b1-2)Man(a1-3)[Man(a1-6)]Man(b1-4)GlcNAc(b1-4)GlcNAc
Method in brief: as §1

[20] = molecular target: Gal(b1-4)GlcNAc(b1-2)Man(a1-6)Man(b1-4)GlcNAc(b1-4)GlcNAc
Method in brief: as §1

[21] = molecular target: Gal(b1-4)GlcNAc(b1-2)Man(a1-6)[GlcNAc(b1-2)Man(a1-3)]Man(b1-4)GlcNAc(b1-4)GlcNAc
Method in brief: as §1

[22] = molecular target: Gal(b1-4)GlcNAc(b1-3)[Gal(b1-4)GlcNAc(b1-6)]Gal(b1-4)GlcNAc
Method in brief: as §1

Gal3S(b1-4)Glc6S = molecular target: Gal3S(b1-4)Glc6S
Method in brief: as §1

Gal6S(b1-3)GlcNAc6S = molecular target: Gal6S(b1-3)GlcNAc6S
Method in brief: as §1

Gal6S(b1-4)Glc6S = molecular target: Gal6S(b1-4)Glc6S
Method in brief: as §1

Gal6S(b1-4)GlcNAc = molecular target: Gal6S(b1-4)GlcNAc
Method in brief: as §1

Gal6S(b1-4)GlcNAc6S = molecular target: Gal6S(b1-4)GlcNAc6S
Method in brief: as §1

GalNAc(b1-6)GalNAc = molecular target: GalNAc(b1-6)GalNAc
Method in brief: as §1

[23] = molecular target: GlcNAc(a1-4)Gal(b1-3)GlcNAc
Method in brief: as §1

[24] = molecular target: GlcNAc(b1-2)[GlcNAc(b1-6)]Man(a1-6)[GlcNAc(b1-2)Man(a1-3)]Man(b1-4)GlcNAc(b1-4)GlcNAc
Method in brief: as §1

GlcNAc(b1-3)Fuc = molecular target: GlcNAc(b1-3)Fuc
Method in brief: as §1

[25] = molecular target: GlcNAc(b1-3)Gal(b1-4)GlcNAc(b1-3)GalNAc
Method in brief: as §1

[26] = molecular target: GlcNAc(b1-3)Gal(b1-4)GlcNAc(b1-3)[GlcNAc(b1-3)Gal(b1-4)GlcNAc(b1-3)]GalNAc
Method in brief: as §1

[27] = molecular target: GlcNAc(b1-3)Gal(b1-4)GlcNAc(b1-6)[Gal(b1-3)]GalNAc
Method in brief: as §1

GlcNAc(b1-4)GlcNAc = molecular target: GlcNAc(b1-4)GlcNAc
Method in brief: as §1

[28] = molecular target: GlcNAc(b1-4)GlcNAc(b1-4)GlcNAc(b1-4)GlcNAc(b1-4)GlcNAc
Method in brief: as §1

Kdn(a2-6)Gal(b1-4)GlcNAc = molecular target: Kdn(a2-6)Gal(b1-4)GlcNAc
Method in brief: as §1

Man(b1-4)GlcNAc = molecular target: Man(b1-4)GlcNAc
Method in brief: as §1

[29] = molecular target: Neu5Ac(a2-3)Gal(b1-3)GlcNAc(b1-2)Man
Method in brief: as §1

[30] = molecular target: Neu5Ac(a2-3)Gal(b1-3)[Fuc(a1-4)]GlcNAc(b1-3)Gal(b1-3)[Fuc(a1-4)]GlcNAc
Method in brief: as §1

[31] = molecular target: Neu5Ac(a2-3)Gal(b1-3)[Neu5Ac(a2-6)]GalNAc
Method in brief: as §1

[32] = molecular target: Neu5Ac(a2-3)Gal(b1-4)GlcNAc
Method in brief: as §1

[33] = molecular target: Neu5Ac(a2-3)Gal(b1-4)GlcNAc(b1-3)Gal(b1-4)GlcNAc(b1-3)Gal(b1-4)GlcNAc(b1-2)Man(a1-3)[Neu5Ac(a2-3)Gal(b1-4)GlcNAc(b1-3)Gal(b1-4)GlcNAc(b1-3)Gal(b1-4)GlcNAc(b1-2)Man(a1-6)]GalNAc
Method in brief: as §1

[34] = molecular target: Neu5Ac(a2-3)Gal(b1-4)[Fuc(a1-3)]GlcNAc(b1-3)Gal(b1-4)GlcNAc
Method in brief: as §1

[35] = molecular target: Neu5Ac(a2-3)Gal(b1-4)[Fuc(a1-3)]GlcNAc(b1-6)[Gal(b1-3)]GalNAc
Method in brief: as §1

[36] = molecular target: Neu5Ac(a2-3)[GalNAc(b1-4)]Gal(b1-4)Glc
Method in brief: as §1

[37] = molecular target: Neu5Ac(a2-6)GalNAc(b1-4)GlcNAc6S
Method in brief: as §1

Neu5Gc(a2-6)GalNAc = molecular target: Neu5Gc(a2-6)GalNAc
Method in brief: as §1

B1: Epa12 (Candida glabrata) (protein)
chain: MGSSHHHHHHSSGLVPRGSHMLEPDNSLQIFDSFLSNPSKYPLGCSPKITNPKKGLSMELYSYPYRKKGSHPCWDPAYLDPNFPRVGYKKNKLIARVDGVSGDINFNFHPKRQCTPIADYLPPNFNYNEPITTTNFTMLLYGYFKPKVTGLHTFDISADDLLFMNFGAGNAFDCCRRDSTADTFGNYVAWAIWGRRIVRNKLTVRLDKGIYYPLRLFFNNRDYYGQMRLTFKTEHGSERITDFSDYFFSVDDTSEGCPGLITYESECADVKSSTVLETDYITIQAEKE
[1]
  glycan array binding signal (z-score): -0.132
[2]
  glycan array binding signal (z-score): 4.84
[3]
  glycan array binding signal (z-score): -0.345
Fuc(a1-4)GlcNAc
  glycan array binding signal (z-score): -0.241
Gal(a1-3)Gal(b1-3)GlcNAc
  glycan array binding signal (z-score): 1.71
[4]
  glycan array binding signal (z-score): 3.52
[5]
  glycan array binding signal (z-score): 4.44
[6]
  glycan array binding signal (z-score): 2.04
[7]
  glycan array binding signal (z-score): -0.179
[8]
  glycan array binding signal (z-score): 1.17
Gal(a1-4)Gal(b1-4)Gal
  glycan array binding signal (z-score): -0.269
Gal(a1-4)Gal(b1-4)GlcNAc
  glycan array binding signal (z-score): 3.53
[9]
  glycan array binding signal (z-score): 0.51
[10]
  glycan array binding signal (z-score): 1.9
Gal(a1-4)GlcNAc
  glycan array binding signal (z-score): 5.7
Gal(b1-2)Gal
  glycan array binding signal (z-score): 0.125
Gal(b1-3)Gal(b1-4)GlcNAc
  glycan array binding signal (z-score): 3.49
Gal(b1-3)GalNAc
  glycan array binding signal (z-score): 0.135
[11]
  glycan array binding signal (z-score): -0.255
[12]
  glycan array binding signal (z-score): -0.242
[13]
  glycan array binding signal (z-score): -0.34
[14]
  glycan array binding signal (z-score): -0.093
[15]
  glycan array binding signal (z-score): -0.311
Gal(b1-4)Glc6S
  glycan array binding signal (z-score): 3.51
[16]
  glycan array binding signal (z-score): 3.61
[17]
  glycan array binding signal (z-score): -0.259
[18]
  glycan array binding signal (z-score): 0.425
[19]
  glycan array binding signal (z-score): -0.214
[20]
  glycan array binding signal (z-score): -0.206
[21]
  glycan array binding signal (z-score): -0.119
[22]
  glycan array binding signal (z-score): -0.194
Gal3S(b1-4)Glc6S
  glycan array binding signal (z-score): -0.255
Gal6S(b1-3)GlcNAc6S
  glycan array binding signal (z-score): 3.83
Gal6S(b1-4)Glc6S
  glycan array binding signal (z-score): 7.51
Gal6S(b1-4)GlcNAc
  glycan array binding signal (z-score): 1.98
Gal6S(b1-4)GlcNAc6S
  glycan array binding signal (z-score): 8.69
GalNAc(b1-6)GalNAc
  glycan array binding signal (z-score): -0.347
[23]
  glycan array binding signal (z-score): -0.483
[24]
  glycan array binding signal (z-score): -0.332
GlcNAc(b1-3)Fuc
  glycan array binding signal (z-score): -0.36
[25]
  glycan array binding signal (z-score): -0.307
[26]
  glycan array binding signal (z-score): -0.348
[27]
  glycan array binding signal (z-score): -0.32
GlcNAc(b1-4)GlcNAc
  glycan array binding signal (z-score): -0.359
[28]
  glycan array binding signal (z-score): -0.032
Kdn(a2-6)Gal(b1-4)GlcNAc
  glycan array binding signal (z-score): -0.005
Man(b1-4)GlcNAc
  glycan array binding signal (z-score): -0.301
[29]
  glycan array binding signal (z-score): -0.336
[30]
  glycan array binding signal (z-score): -0.342
[31]
  glycan array binding signal (z-score): -0.335
[32]
  glycan array binding signal (z-score): -0.321
[33]
  glycan array binding signal (z-score): -0.239
[34]
  glycan array binding signal (z-score): -0.251
[35]
  glycan array binding signal (z-score): -0.245
[36]
  glycan array binding signal (z-score): -0.34
[37]
  glycan array binding signal (z-score): -0.36
Neu5Gc(a2-6)GalNAc
  glycan array binding signal (z-score): -0.309
